Laboratory results from PubChem BioAssay.
Calls of active or inactive are those of the source.

Columns and labels:
[1] = test system: Plasmodium falciparum Sir2 (PF13_0152, Sir2A); assay: pfSir2 binders on small-molecule microarrays, primary screen, biochemical, small-molecule microarray, 635 nm fluorescence (AID 1098); settings: small-molecule microarray binding, fluorescence 635 nm; higher = more signal;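 also: score merges spot fluorescence intensity with its signal-to-noise ratio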
[2] = small-molecule microarray binders of probe aDKK1, primary screen, biochemical, biotinylated probe, 635/667 nm fluorescence (AID 1099); settings: higher = more signal;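 also: score merges 667nm spot fluorescence with signal to noise across triplicate slides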
[3] = small-molecule microarray binders of probe aCHRDL2, primary screen, biochemical, biotinylated probe, 635/667 nm fluorescence (AID 1100); settings: higher = more signal
[4] = splicing luciferase reporter signal modulators, primary screen, spliceosome inhibition project, cell-based, HEK293, splice +/- reporter (AID 1101); settings: luminescence, 24 h, higher = more signal, called active from +8 up or from −8 down;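 also: HEK293 cells carrying a splicing-competent luciferase reporter gene; test concentration not given here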
[5] = target: Fibroblast growth factor 10 (Homo sapiens) (UniProt O15520); assay: FGF10 binders on small-molecule microarrays, primary screen, biochemical, small-molecule microarray, 635 nm fluorescence (AID 1102); settings: FGF10 binding, fluorescence 635 nm, higher = more signal
Fibroblast growth factor 10 (Homo sapiens), sequence (O15520 whole entry, looked up): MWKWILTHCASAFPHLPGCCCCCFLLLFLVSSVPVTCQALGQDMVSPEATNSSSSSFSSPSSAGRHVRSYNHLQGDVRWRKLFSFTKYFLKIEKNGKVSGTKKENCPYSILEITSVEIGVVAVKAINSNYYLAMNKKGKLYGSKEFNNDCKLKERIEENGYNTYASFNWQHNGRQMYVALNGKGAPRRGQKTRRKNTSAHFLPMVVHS

[6] = test system: glycogen synthase kinase-3 (GSK3A per assay name; protocol says GSK3B); assay: GSK3 binders on small-molecule microarrays, primary screen, biochemical, small-molecule microarray, 635 nm fluorescence, GSK3A (AID 1103); settings: small-molecule microarray binding, fluorescence 635 nm; higher = more signal; also: the record names both GSK3A and GSK3B
[7] = target: Epidermal growth factor receptor (Homo sapiens) (UniProt P00533); assay: EGFR binders on small-molecule microarrays, primary screen, biochemical, small-molecule microarray, 635 nm fluorescence (AID 1104); settings: EGFR binding, higher = more signal;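 also: score merges 667 nm emission intensity with spot signal to noise over triplicate slides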
Epidermal growth factor receptor (Homo sapiens), sequence (P00533 whole entry, looked up): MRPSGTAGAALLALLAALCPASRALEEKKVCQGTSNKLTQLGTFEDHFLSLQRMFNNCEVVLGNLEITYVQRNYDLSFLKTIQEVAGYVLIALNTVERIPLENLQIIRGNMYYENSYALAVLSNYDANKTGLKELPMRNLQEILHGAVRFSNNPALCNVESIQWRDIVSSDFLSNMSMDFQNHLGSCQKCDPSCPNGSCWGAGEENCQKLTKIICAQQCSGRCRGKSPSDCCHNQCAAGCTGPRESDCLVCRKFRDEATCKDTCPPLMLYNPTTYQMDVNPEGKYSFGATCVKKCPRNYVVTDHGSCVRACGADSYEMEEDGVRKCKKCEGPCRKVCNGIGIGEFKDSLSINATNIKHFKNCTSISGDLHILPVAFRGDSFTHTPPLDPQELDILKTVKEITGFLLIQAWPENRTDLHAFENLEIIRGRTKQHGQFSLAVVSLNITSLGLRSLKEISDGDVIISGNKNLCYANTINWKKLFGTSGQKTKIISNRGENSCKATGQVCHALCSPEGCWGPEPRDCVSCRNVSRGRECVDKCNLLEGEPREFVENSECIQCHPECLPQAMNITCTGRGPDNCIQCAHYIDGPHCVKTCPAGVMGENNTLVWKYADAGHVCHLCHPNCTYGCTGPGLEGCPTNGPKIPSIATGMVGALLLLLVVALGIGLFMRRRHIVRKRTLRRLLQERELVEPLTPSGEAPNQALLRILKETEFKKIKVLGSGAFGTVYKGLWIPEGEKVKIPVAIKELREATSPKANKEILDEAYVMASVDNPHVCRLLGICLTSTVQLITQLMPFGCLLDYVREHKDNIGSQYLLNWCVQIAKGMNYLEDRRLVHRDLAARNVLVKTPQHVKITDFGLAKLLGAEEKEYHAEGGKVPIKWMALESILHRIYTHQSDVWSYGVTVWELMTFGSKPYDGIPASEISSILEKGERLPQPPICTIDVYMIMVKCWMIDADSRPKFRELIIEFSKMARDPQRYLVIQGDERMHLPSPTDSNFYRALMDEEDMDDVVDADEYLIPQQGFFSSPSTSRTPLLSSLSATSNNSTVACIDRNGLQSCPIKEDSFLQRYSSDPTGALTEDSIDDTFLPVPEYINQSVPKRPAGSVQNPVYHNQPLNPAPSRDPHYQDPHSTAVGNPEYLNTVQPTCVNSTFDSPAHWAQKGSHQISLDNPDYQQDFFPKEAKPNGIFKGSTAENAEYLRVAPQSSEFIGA

[8] = target: Follistatin-related protein 3 (Homo sapiens) (UniProt O95633); assay: FSTL3 binders on small-molecule microarrays, primary screen, biochemical, small-molecule microarray, 635 nm fluorescence (AID 1105); settings: FSTL3 binding, higher = more signal;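 also: score merges emission near 667 nm and signal to noise per printed spot across three slides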
Follistatin-related protein 3 (Homo sapiens), sequence (O95633 whole entry, looked up): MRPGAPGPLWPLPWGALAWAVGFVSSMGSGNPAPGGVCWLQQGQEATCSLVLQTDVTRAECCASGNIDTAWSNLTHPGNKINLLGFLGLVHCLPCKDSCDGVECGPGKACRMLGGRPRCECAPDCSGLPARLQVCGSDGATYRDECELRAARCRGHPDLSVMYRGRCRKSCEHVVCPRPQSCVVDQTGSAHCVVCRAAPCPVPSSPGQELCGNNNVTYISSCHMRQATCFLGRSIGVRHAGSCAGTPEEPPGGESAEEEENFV

[9] = target: Dickkopf-related protein 1 (Homo sapiens) (UniProt O94907); assay: DKK1 binders on small-molecule microarrays, primary screen, biochemical, small-molecule microarray, 635 nm fluorescence scan (AID 1106); settings: DKK1 binding, higher = more signal;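 also: score merges emission near 667 nm with signal to noise over three replicate slides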
Dickkopf-related protein 1 (Homo sapiens), sequence (O94907 whole entry, looked up): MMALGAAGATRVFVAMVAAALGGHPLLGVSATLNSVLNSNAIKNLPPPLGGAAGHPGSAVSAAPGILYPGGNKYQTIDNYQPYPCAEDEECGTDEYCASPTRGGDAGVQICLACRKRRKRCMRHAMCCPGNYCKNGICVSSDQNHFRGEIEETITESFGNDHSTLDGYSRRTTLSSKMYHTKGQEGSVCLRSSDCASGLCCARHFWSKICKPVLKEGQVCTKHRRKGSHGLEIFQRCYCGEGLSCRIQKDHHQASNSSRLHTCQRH

[10] = test system: Inhibin beta A chain (activin A); assay: INHBA (activin A) binders on microarrays, primary screen, biochemical, small-molecule microarray, 635 nm fluorescence scan (AID 1107); settings: small-molecule microarray binding, higher = more signal;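 also: mouse activin A protein probed at 4.33 µg/mL on printed slides; score merges bound-protein fluorescence near 667 nm with spot signal-to-noise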
[11] = test system: Human papillomavirus type 1a protein E7 (residues 44-93); assay: HPV1a E7 fragment binders on microarrays, primary screen, biochemical, small-molecule microarray, residues 44-93, 635 nm fluorescence (AID 1108); settings: small-molecule microarray binding, fluorescence 635 nm; higher = more signal;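 also: E7 fragment applied at 1 µg/mL in TBST for 1 h at 4 C; score combines spot fluorescence with its signal to noise ratio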
[12] = modulators of HCV replicon luciferase signal, primary screen, HCV replication inhibitor project, Huh7 cells, luciferase reporter (AID 1109); settings: 48 h, higher = more signal;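 also: huh7 hepatoma cells harbouring a luciferase neomycin HCV replicon reporter; luciferase luminescence as measure of HCV replicon replication; test concentration not given here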
[13] = target: Left-right determination factor 2 (Homo sapiens) (UniProt O00292); assay: LEFTY2 binders on small-molecule microarrays, primary screen, biochemical, small-molecule microarray, 635 nm fluorescence scan (AID 1110); settings: LEFTY2 binding, higher = more signal
Left-right determination factor 2 (Homo sapiens), sequence (O00292 whole entry, looked up): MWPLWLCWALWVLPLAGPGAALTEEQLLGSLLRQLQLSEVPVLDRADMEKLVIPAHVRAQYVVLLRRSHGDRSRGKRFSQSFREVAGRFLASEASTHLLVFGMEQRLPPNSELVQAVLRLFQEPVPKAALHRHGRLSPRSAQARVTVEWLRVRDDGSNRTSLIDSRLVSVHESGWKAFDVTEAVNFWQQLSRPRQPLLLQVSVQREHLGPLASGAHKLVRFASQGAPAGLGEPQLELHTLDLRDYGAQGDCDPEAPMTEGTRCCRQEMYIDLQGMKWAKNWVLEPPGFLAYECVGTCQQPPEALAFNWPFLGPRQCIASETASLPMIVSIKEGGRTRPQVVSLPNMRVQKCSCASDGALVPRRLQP

[14] = target: Calmodulin-1 (Homo sapiens) (UniProt P0DP23); assay: CALM1 binders on microarrays, EGTA buffer, profiling panel, biochemical, small-molecule microarray, Cy5-labelled CALM1 (AID 1111); settings: Cy5-CALM1 binding fluorescence, higher = more signal;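 also: labelled calmodulin applied in Tris saline Tween buffer holding calcium plus EGTA and DTT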
[15] = target: Calmodulin-1 (Homo sapiens) (UniProt P0DP23); assay: calcium-bound CALM1 binders on microarrays, profiling panel, artefact control for SMM control-protein annotation, biochemical, small-molecule microarray, Cy5-labelled CALM1, plus calcium (AID 1112); settings: Cy5-CALM1 binding fluorescence, higher = more signal;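 also: score merges spot fluorescence with signal to noise from triplicate slides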
[16] = small-molecule microarray binders of probe aWnt5a, primary screen, biochemical, biotinylated probe, 635/667 nm fluorescence (AID 1113); settings: higher = more signal;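 also: score merges 667 nm fluorescence intensity with signal-to-noise per printed feature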
[17] = small-molecule microarray binders of probe aShh, primary screen, biochemical, biotinylated probe, 635/667 nm fluorescence (AID 1114); settings: higher = more signal;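 also: probe is biotin-labelled aShh protein from a stem cell growth factor screen; measures binding of labelled protein to compounds printed on the slide; score merges feature fluorescence at 667 nm with signal-to-noise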
[18] = small-molecule microarray binders of probe aNog, primary screen, biochemical, biotinylated probe, 635/667 nm fluorescence (AID 1115); settings: higher = more signal;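 also: probe is biotinylated aNog protein used at 0.15 µg/mL for 1 h at 4 C; z-score combines 667 nm fluorescence of each spot with its signal to noise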
[19] = target: Torsin-1A-interacting protein 1 (Homo sapiens) (UniProt Q5JTV8); assay: LAP1 binders from COS7 cell lysate, primary screen, small-molecule microarray, 635/667 nm fluorescence (AID 1116); settings: COS7-hLAP1 lysate binding, 635 nm fluorescence, higher = more signal
Torsin-1A-interacting protein 1 (Homo sapiens), sequence (Q5JTV8 whole entry, looked up): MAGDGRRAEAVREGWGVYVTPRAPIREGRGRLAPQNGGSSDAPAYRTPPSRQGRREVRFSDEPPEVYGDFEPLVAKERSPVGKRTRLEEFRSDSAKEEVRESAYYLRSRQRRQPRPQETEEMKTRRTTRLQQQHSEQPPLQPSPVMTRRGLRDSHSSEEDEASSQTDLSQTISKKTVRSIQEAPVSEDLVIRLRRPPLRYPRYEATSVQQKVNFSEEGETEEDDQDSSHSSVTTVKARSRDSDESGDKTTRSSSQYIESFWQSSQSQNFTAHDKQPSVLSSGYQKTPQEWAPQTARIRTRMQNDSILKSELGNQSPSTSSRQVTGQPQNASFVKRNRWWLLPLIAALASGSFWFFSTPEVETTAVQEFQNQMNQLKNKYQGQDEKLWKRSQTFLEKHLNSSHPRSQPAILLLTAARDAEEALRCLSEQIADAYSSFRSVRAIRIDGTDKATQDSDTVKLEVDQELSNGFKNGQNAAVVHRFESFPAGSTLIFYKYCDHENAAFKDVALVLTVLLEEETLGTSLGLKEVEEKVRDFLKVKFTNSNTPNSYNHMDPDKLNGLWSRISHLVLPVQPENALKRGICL

[20] = target: Alpha-bungarotoxin (Bungarus multicinctus) (UniProt P60615); assay: alpha-bungarotoxin binders on microarray, profiling panel, artefact control for SMM control protein annotation, biochemical, small-molecule microarray, Alexa647 label, 635/667 nm fluorescence (AID 1117); settings: alpha-BTX-A647 binding fluorescence, higher = more signal
Alpha-bungarotoxin (Bungarus multicinctus), sequence (P60615 whole entry, looked up): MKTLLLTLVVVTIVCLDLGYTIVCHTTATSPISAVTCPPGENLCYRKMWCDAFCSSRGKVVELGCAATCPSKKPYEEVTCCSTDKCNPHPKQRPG

SMILES	composite z-score [1]	composite z-score [2]	composite z-score [3]	z-score [4]	composite z-score [5]	composite z-score [6]	composite z-score [7]	composite z-score [8]	composite z-score [9]	composite z-score [10]	composite z-score [11]	z-score [12]	composite z-score [13]	composite z-score [14]	composite z-score [15]	composite z-score [16]	composite z-score [17]	composite z-score [18]	composite z-score [19]	composite z-score [20]
COCCOC(=O)N1C(=O)[C@@]2(c3cc(C#CC4(O)CCCCCC4)ccc31)[C@H](c1ccccc1OCCO)N1[C@H](c3ccccc3)[C@H](c3ccccc3)OC(=O)[C@H]1[C@@H]2C(=O)Nc1nc2ccccc2s1	0.81	0.55	0.65	-0.318 (inactive)	0.989	1.23	0.45	1.07	0.816	0.995	0.425	-1.51	0.636	1.59	0.941	0.0317	0.275	0.182	1.46	2.25
CC(C)(C)OC(=O)CC[C@@]1(C(=O)N2CCOCC2)N=C(c2ccc(OCCCO)cc2)O[C@@H]1c1ccccc1	1.12	1.33	1.36	-1.17 (inactive)	0.728	0.943	-0.384	-0.462	-0.607	0.743	0.358	-0.0126	-0.26	2.08	1.31	-0.0403	0.798	1.4	3.32	2.06
C/C=C/[C@@H](CCn1cc(CCO[Si](C(C)C)(C(C)C)C(C)C)nn1)[Si](C)(C)c1ccc(OC)cc1	-0.82	-0.941	-0.34	-2.83 (inactive)	-1.03	-0.918	-2.01	-1.72	-1.03	1.01	-0.77	-0.918	-0.426	-2.98	-2.87	-0.182	-0.323	-0.866	-0.24	-1.25
CO[C@H]1O[C@H](CO)[C@@H](OC(=O)Nc2ccccc2)[C@H](OC(=O)Nc2ccccc2-c2ccccc2)[C@H]1OC(=O)Nc1ccccc1-c1ccccc1	1.79	0.834	0.91	-2.83 (inactive)	0.626	1.31	-0.165	0.824	0.482	0.0315	1.36	-3.9	0.152	2.18	0.438	-0.0735	0.366	0.767	2.08	2.54
Cc1ccc(S[C@]2(C(=O)NC3CC3)CC(=O)N(Cc3ccccc3C(F)(F)F)[C@@H]2c2ccc(CO)cc2I)cc1	1.64	0.913	1.1	-2.01 (inactive)	-0.28	-0.0828	-0.385	-0.292	-0.425	1.72	0.33	-1.55	-0.659	0.514	1.14	-0.124	0.188	0.568	0.955	0.0637
CC(C)N1C(=O)c2ccccc2[C@@H](C(=O)NCc2ccccc2)[C@@H]1c1ccc(CO)cc1	1.05	0.326	0.932	-0.242 (inactive)	-0.844	0.192	-0.183	-0.0398	-0.319	0.481	0.319	0.313	-0.514	-0.808	0.306	-0.178	-0.203	0.198	0.481	-1.92
NCCCCCCNC(=O)[C@@H]1C[C@@H]2C(=O)N[C@@H](Cc3ccccc3)C(=O)N2[C@@H]1c1ccc(O)cc1	0.791	0.678	0.709	-0.573 (inactive)	0.25	0.717	0.0626	0.367	0.627	1.15	1.12	0.355	0.093	2	1.32	-0.11	0.318	0.075	0.526	1.3
COC(=O)C(CC#Cc1ccc2c(c1)[C@]1(C(=O)N2)[C@H](C(N)=O)[C@H]2C(=O)O[C@H](c3ccccc3)[C@H](c3ccccc3)N2[C@@H]1c1ccc(O)cc1)C(=O)OC	1.12	-0.608	-0.0947	0.0733 (inactive)	-0.519	-1.15	-1.1	-1.28	-0.591	-1.15	-1.74	-0.152	-1.19	-0.351	0.221	-0.359	0.373	-0.446	0.659	-0.243
CC(C)(C)OC(=O)CC[C@@]1(C(=O)NCc2ccccc2)N=C(c2ccc(OCCCO)cc2)O[C@@H]1c1ccccc1CN=[N+]=[N-]	1.08	1.06	0.997	0.014 (inactive)	1.16	1.3	0.0887	0.622	0.11	0.664	-0.179	-2.28	0.0022	1.61	0.605	0.164	-0.0446	0.799	0.487	1.55
COCCCNC(=O)[C@@]1(Cc2ccccc2)N=C(c2ccc(OCCCO)cc2)O[C@H]1c1ccccc1N=[N+]=[N-]	0.481	1.22	1.19	-1.3 (inactive)	1.2	1.24	-0.176	0.176	0.101	1.31	0.175	-2.59	-0.151	1.05	0.945	0.115	1.02	0.805	0.948	1.35
COc1ccc(/C=C/C(=O)c2cccc(OCC(=O)OC(C)(C)C)c2)cc1	0.726	0.145	0.436	-0.611 (inactive)	-0.189	0.483	-0.693	-0.525	-0.442	0.379	0.268	1.33	-0.606	-0.0784	-0.159	-0.173	-0.2	-0.5	0.154	0.45
